Laboratory results: PubChem BioAssay (NCATS)
Inconclusive results are not listed. Active and inactive are the calls of the source. The call rests on the fitted dose curve; in most records, active means well fitted inhibition curve with a large enough effect; inconclusive means small, poorly fitted or top-dose-only effect; inactive means flat fitted curve, though single readings scatter.

Tested on: HACAT
Assay: qHTS assay to identify novel small-molecules to repurpose for Merkel cell carcinoma treatment (AID 1296009); further: nearly all actives have a fitted effect of over 60% in size
Conditions: MCC and control cell lines, CellTiter-Glo viability, 72 h; at 44.8 µM (top of the series) unless noted
Procedure, shortened: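 Cells were treated for 72 hr at 37 degree celsius with compounds in 8- or 11-point dose response. Viability was read by CellTiter-Glo luminescence, normalized to no-cell (cytotoxicity) and DMSO controls.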

SMILES | outcome
CC(C)=C1C[C@@]2(C)C(=CC1=O)CC[C@@H](OC(=O)/C(C)=C/CO)[C@@H]2C | inactive
Cc1[nH]c(/C=C2\C(=O)Nc3ccc(S(=O)(=O)N(C)c4cccc(Cl)c4)cc32)c(C)c1C(=O)N1CCN(C)CC1 | inactive
O=S(=O)(Nc1cc(Cl)c(Oc2cnc3ccccc3c2)c(Cl)c1)c1ccc(Cl)cc1Cl | inactive
CC(=O)OC(C)(C)/C=C/C(=O)[C@](C)(O)[C@H]1C(O)C[C@@]2(C)[C@@H]3CC=C4[C@@H](C=C(O[C@@H]5O[C@H](CO)[C@@H](O)[C@H](O)[C@H]5O)C(=O)C4(C)C)[C@]3(C)C(=O)C[C@]12C (some centres undefined) | inactive [at 17.4 µM]
O=C1NC(=O)C(c2cnc3ccccn23)=C1c1cn2c3c(cc(F)cc13)CN(C(=O)N1CCCCC1)CC2 | inactive
CC(=O)C1=C(O)C=C2Oc3c(C(C)=O)c(O)c(C)c(O)c3[C@]2(C)C1=O | inactive
N#Cc1ccc(O[C@@H]2c3ccccc3C[C@H]2N2CCC[C@@H](N)C2)c(Cl)c1 | inactive
Cc1cccc(-c2[nH]ncc2-c2ccnc3ccccc23)n1 | inactive
Cc1cc2c(F)c(Oc3ncnn4cc(OCC(C)OC(=O)C(C)N)c(C)c34)ccc2[nH]1 (centres undefined) | inactive
